Source: PubChem (Sanford-Burnham Center for Chemical Genomics)
Only a sample is shown.
TNAP Pi inh: blocks human TNAP phosphate release; 21,000 tested, under 10 active; P05186; inhibition, % at 20 µM; purified TNAP, pNPP, malachite green phosphate absorbance
Target sequence (P05186 whole entry, looked up): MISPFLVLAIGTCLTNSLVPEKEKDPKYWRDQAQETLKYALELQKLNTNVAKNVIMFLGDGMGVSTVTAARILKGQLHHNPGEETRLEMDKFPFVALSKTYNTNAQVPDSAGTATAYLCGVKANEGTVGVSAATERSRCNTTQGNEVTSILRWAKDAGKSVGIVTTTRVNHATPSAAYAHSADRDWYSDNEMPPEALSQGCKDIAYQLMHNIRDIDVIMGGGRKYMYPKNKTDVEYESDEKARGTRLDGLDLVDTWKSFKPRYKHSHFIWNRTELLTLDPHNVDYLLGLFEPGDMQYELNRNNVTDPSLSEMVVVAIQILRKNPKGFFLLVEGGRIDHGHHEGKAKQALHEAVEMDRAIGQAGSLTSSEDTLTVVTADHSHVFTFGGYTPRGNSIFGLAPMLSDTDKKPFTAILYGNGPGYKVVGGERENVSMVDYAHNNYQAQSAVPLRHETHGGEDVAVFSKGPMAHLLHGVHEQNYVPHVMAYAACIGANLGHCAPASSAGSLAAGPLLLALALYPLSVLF
TNAP inh pNP: human TNAP inhibition, p-nitrophenol detection | P05186 | purified TNAP, pNPP hydrolysis, absorbance 405 nm | inhibition, % at 20 µM | 21,000 tested, under 10 active | AID 615;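 further: 0% = DMSO only wells and 100% = 1 mM levamisole wells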
Numbers without * were called inactive.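 How the source made its calls: active means inhibition above 50% at the 20 µM single-dose screen; inactive means the rest.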

SMILES	TNAP Pi inh	TNAP inh pNP
CCn1c(SCC(=O)Nc2nc3ccc(OC)cc3s2)nc2c1c(=O)n(C)c(=O)n2C	6.0	-3.1
Fc1ccc(CN2CCCCCCC2)cc1F	7.7	-0.2
CCn1c(=O)c(C2=NS(=O)(=O)c3ccccc3N2)c(O)c2ccccc21	0.7	-1.4
O=C1CCCc2nc3nc4ccccc4n3cc21	-0.7	4.9
COC(=O)c1ccc(Cn2cnc3c(sc4nc(N5CCOCC5)c5c(c43)CCCC5)c2=O)o1	8.6	5.2
CCCC(=O)c1c(NC(C)C)cc(C)oc1=O	5.7	2.0
COc1cccc(N(CC(=O)N2CCN(C)CC2)S(=O)(=O)c2ccc(C)cc2)c1	20.3	6.8
CCCn1c(SCC(=O)Nc2ccccc2N2CCCCC2)nc2c1c(=O)n(C)c(=O)n2C	-5.9	-7.0
Cc1nn(-c2ccccc2)c(Cl)c1C(=O)Nc1nnc(C2CCCC2)s1	6.4	3.0
O=c1c2ccccc2nc(-c2ccco2)n1CCCn1ccnc1	18.1	14.5
COc1ccc(C2C3=C(CC(C)(C)CC3=O)Nc3c2c(=O)[nH]c2nc(C)nn32)cc1 (stereo not given)	14.0	7.1
CC(C)CCNC(=O)CN(Cc1ccc2c(c1)OCO2)C(=O)Cn1nnc(-c2cccs2)n1	0.2	0.3
CCn1cc(C(=O)OCC(=O)NCc2ccc3c(c2)OCO3)c(=O)c2ccc(C)nc21	0.0	0.0
COc1ccc(N2CCN(C(=O)CSc3nnc(COc4cccc5cccnc45)o3)CC2)cc1	18.8	10.8
COc1ccc(CCn2c(-c3ccco3)nc3oc4ccccc4c(=O)c3c2=O)cc1	-1.1	2.6
CC1(C)Cc2c(sc3nc(SCC#N)n(C4CCCCC4)c(=O)c23)CO1	0.0	-2.1
CC1=C(C#N)c2nc(N)c(C#N)c(C)c2/C1=C\c1ccccc1	9.6	-1.4
CN1C(=O)c2oc3ccc(Br)cc3c(=O)c2C1c1ccncc1 (stereo not given)	-1.7	5.1
Cc1cc(/C=C(/C#N)c2cccc(F)c2)c(C)n1-c1cccnc1	0.0	0.0
CCCc1nc2ccccc2c(=O)n1/N=C/c1c(C)[nH]n(-c2ccc(C)cc2)c1=O	-7.1	0.2
CCC(=O)OC1=C2C(=Nc3c(c(=O)n(C)c(=O)n3C)C2c2ccccc2)c2ccccc21 (stereo not given)	-4.0	3.9
CC1=C(C(=O)Nc2ccccc2C)C(c2ccc(C)o2)C2=C(CCCC2=O)N1 (stereo not given)	-0.6	-6.0
CCn1c(SCC(=O)N2CCN(c3ccc(F)cc3)CC2)nnc1-c1ccncc1	8.8	2.6
N#CC1(c2ccccc2)CCC(=NO)CC1 (stereo not given)	-5.6	-2.6
CCOC(=O)c1ccc(CNC(=O)c2cc(C(C)(C)C)oc2C)o1	6.8	4.1
SMILES	TNAP Pi inh	TNAP inh pNP
COc1ccc(OC)c(C2=Nn3c(nnc3-c3cccc(OC(C)C)c3)SC2)c1	8.5	3.8
Cc1c(CCC#N)c(N2CCN(C3CCCCC3)CC2)n2c(nc3ccccc32)c1C#N	8.7	4.5
CN1C(=O)CC(N2CCN(c3ccc(Cl)c(Cl)c3)CC2)C1=O (stereo not given)	-11.8	-12.6
Cc1ccc(-c2nnc3n2N=C(c2ccccc2Br)CS3)cc1	4.2	-1.3
O=C1Nc2cc3c(cc2Sc2ccccc21)OCCO3	4.2	3.6
O=C(Nc1ccccc1C(=O)NCCN1CCOCC1)c1ccco1	5.9	3.0
CC(C)OC(=O)c1c2nc3ccccc3nc2n2c1[nH]c(=O)c1ccccc12	-0.6	0.1
COc1ccc(-n2ncc3c(NCCCn4ccnc4)ncnc32)cc1	8.0	2.4
COc1cc(C(=O)Nc2nnc(-c3sccc3C)s2)cc(OC)c1OC	0.0	0.0
CCc1nc2ccccc2n1CCC(C)C	7.1	1.7
CCCCOC(=O)C(C)c1c(C)[nH]c(=S)[nH]c1=O (stereo not given)	6.7	4.1
CN(Cc1ccccc1)c1nc2c(c(=O)[nH]c(=O)n2C)n1CCOc1ccccc1	-4.5	-8.7
COC(=O)c1ccccc1NC(=O)CNC(=O)c1ccco1	17.8	3.6
Cc1ccc(S(=O)(=O)N(C)CCCC(=O)N2CCN(C=O)CC2)cc1	6.4	-0.1
O=C1CCCCCN1CP(=O)(O)CN1CCOCC1	14.2	2.8
COc1ccc(NC(=O)Nc2ccccc2C(=O)N2CCCC2)cc1	6.6	1.4
COc1cccc(CSc2nnc(-c3ccco3)n2C)c1	3.1	-2.1
COc1ccc(C2=NOC3(CC(=O)N(c4ccc(C)cc4)C3=O)C2)c(OC)c1 (stereo not given)	11.4	4.2
CS(=O)(=O)N(CC(=O)NCCC1=CCCCC1)c1ccc2c(c1)OCO2	-3.5	2.9
CCCn1c(C)cc(C(=O)CSc2nnc3n(CCC)c(=O)c4ccccc4n23)c1C	0.0	0.0
COC(=O)c1cc(COC(=O)c2cccnc2SC)oc1C	16.2	2.2
COc1cccc(NC2=NC3(CCCCC3)N=C(N)N2)c1	3.2	-1.9
Cc1ccccc1N1C(=O)N(c2cccc(C(F)(F)F)c2)C2CS(=O)(=O)CC21 (stereo not given)	20.3	3.9
CC(C(=O)O)n1nc2ccccc2n1 (stereo not given)	5.5	2.0
Nc1nc2n(n1)C(c1ccc(F)cc1)CC(c1ccc(F)cc1)N2 (stereo not given)	-6.3	5.0
SMILES	TNAP Pi inh	TNAP inh pNP
Cc1cc(C(=O)COc2ccc(-c3nnco3)cc2)c(C)n1Cc1ccccc1	11.0	3.0
COc1cccc(-c2nc(=S)c3c(n2CCCO)CCCC3)c1	0.8	-0.2
Cc1ccccc1N(C(=O)Cn1nnc2ccccc21)C(C(=O)NCc1ccco1)c1ccncc1 (stereo not given)	6.9	3.1
CC(C)Cn1c(SCC(=O)NC(=O)NC2CCCC2)nc2ccccc21	3.1	6.4
CC(=O)c1cc2c(cc1NS(=O)(=O)c1ccc(C)cc1)OCCO2	0.0	0.0
CCc1c(C)nc(N)n2c(SCC(=O)N3CCCC(C)C3)nnc12 (stereo not given)	6.9	3.8
CCOc1ccc(/C(O)=C2\C(=O)C(=O)N(c3cc(C)on3)C2c2ccccc2OC)cc1 (stereo not given)	-5.6	-1.3
O=C(Nc1sccc1C(=O)N1CCOCC1)c1cccnc1	3.5	1.1
c1cncc(-c2nnc(C3CCCCC3)o2)c1	5.9	-0.4
CCCn1nnnc1NC(=O)CSc1ccc(Cl)cc1	-10.3	1.4
Cc1ccc(N(C(=O)CNC(=O)c2ccco2)C(C(=O)NCC2CCCO2)c2ccccc2)cc1 (stereo not given)	6.3	1.7
CCN(CC)c1ccc(C2Nc3cccc4cccc(c34)N2)c(O)c1	0.0	0.0
O=C(NC1CCCCCC1)C1CC(=O)N(Cc2ccccc2)C1 (stereo not given)	6.5	2.8
Cc1noc(C)c1C(=O)OCC(=O)c1cc(C)n(Cc2ccccc2Cl)c1C	19.4	7.9
